Results filed as inconclusive are left out. For part of these data: Potency and affinity values are given separately. The source made the active and inactive calls.
How the values were obtained:
[1] = Ebola virus entry assay, reporter ratio channel; AC50: Channel type: primary unless noted; outcome: Channel type: primary unless noted
[2] = Ebola virus entry assay, blue channel (ratio component)
[3] = Ebola virus entry reporter assay, green channel fluorescence
[4] = Ebola virus entry cell assay, ratio channel
[5] = Immunotoxin (HA22) sensitization/mitigation study. Vehicle arm (PBS) (AID 1159510); also: potency is read from the fitted curve at half-maximal effect
[6] = Immunotoxin (SS1P) sensitization/mitigation study. Vehicle arm (DMEM) (AID 1159513); also: potency is read from the fitted curve at half-maximal effect
[7] = qHTS assay for measurement of the activity of small molecule inhibitors on Zika virus induced Caspase-3 activity in human iPSC derived neural progenitor cells (hNPCs) (AID 1224857; active = well fitted curve in the direction sought with a large enough effect; an effect the other way counts as inactive or inconclusive; also: nearly all actives have a fitted effect of over 65% in size)
Summary of the method: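 After overnight (16–20 h) culture at 350 cells/well, hNPCs get compound, then ZIKV 2 FFU/cell one hour later. Six hours on, Caspase-Glo 3/7 is added and luminescence measured.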

[8] = qHTS assay for measurement of the activity of small molecule inhibitors on Zika virus induced Caspase-3 activity in human astrocytoma cells (AID 1224859; active = well fitted curve in the direction sought with a large enough effect; an effect the other way counts as inactive or inconclusive)
Summary of the method: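 Inhibition of Zika-induced caspase-3/7 activity: SNB-19 cells, 1 h compound pretreatment, ZIKV 2 FFU/cell for 6 h at 37 C, Caspase-Glo luminescence read-out.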

[9] = qHTS assay to identify small molecule inhibitors of chordoma cells - UCH-1 (AID 1259355; active = well fitted curve in the direction sought with a large enough effect; an effect the other way counts as inactive or inconclusive; also: nearly all actives have a fitted effect of over 55% in size)
Summary of the method: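 Cells (800/well) were seeded and left overnight at 37 C, 5% CO2, then treated with drugs at 15 concentrations plus a combination mix of auranofin, camptothecin, doxorubicin, rubitecan and topotecan. Viability after 48hr was read by CellTiter-Glo luminescence.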

[10] = qHTS assay to identify small molecule inhibitors of chordoma cells - UCH-2 (AID 1259356; active = well fitted curve in the direction sought with a large enough effect; an effect the other way counts as inactive or inconclusive)
[11] = High-throughput drug toxicity screening in the BPDCN cell line Gen2.2 (AID 1224824); conditions: Gen2.2 BPDCN cells; at 45.8 µM (top of the series) unless noted;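 also: cells exposed to compounds for 48 h before reading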
Summary of the method: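 Gen2.2 cells (500/well) in phenol red-free RPMI with 10% FBS were exposed to compounds for 48 h at 37 °C, 5% CO2. Viability was read by CellTiter-Glo luminescence and normalized to DMSO (100%) and 9.2 uM bortezomib (0%).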

[12] = High-throughput drug toxicity screening in the BPDCN cell line Cal-1 (AID 1224825); conditions: Cal-1 BPDCN cell viability, qHTS; at 45.8 µM (top of the series) unless noted
Summary of the method: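 Cal-1 cells, 500 per well in phenol-red-free RPMI with 10% FBS, exposed to compounds for 48 hours at 37C, 5% CO2. Viability read by CellTiter-Glo luminescence; percent activity normalized to DMSO (100%) and 9.2 uM bortezomib final (0%).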

[13] = qHTS Screen of the MIPE 4.0 Collection Against Ewings Sarcoma (TC71) (AID 1259253; active = well fitted curve in the direction sought with a large enough effect; an effect the other way counts as inactive or inconclusive; also: nearly all actives have a fitted effect of over 40% in size)
Summary of the method: (§1)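 Log-phase cells in RPMI with 5% FBS attached for 4 h, then received compounds as a titration for 48 h at 37C, 5% CO2. Viability was read by CellTiter-Glo luminescence and normalized to DMSO and no-cell wells.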

[14] = qHTS Screen of the MIPE 4.0 Collection Against Ewings Sarcoma (EW8) (AID 1259255; active = well fitted curve in the direction sought with a large enough effect; an effect the other way counts as inactive or inconclusive; also: nearly all actives have a fitted effect of over 35% in size)
Summary of the method: as §1

[15] = qHTS Screen of the MIPE 4.0 Collection Against Ewings Sarcoma (TC32) (AID 1259256; active = well fitted curve in the direction sought with a large enough effect; an effect the other way counts as inactive or inconclusive; also: potency is read from the fitted curve at half-maximal effect; nearly all actives have a fitted effect of over 45% in size)
Summary of the method: as §1

[16] = Identifying Small Molecule Inhibitors of Pancreatic Cancer Stem Cells (SN12C, Adherent) (AID 1259358; active = well fitted curve in the direction sought with a large enough effect; an effect the other way counts as inactive or inconclusive;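 also: cell survival measured after 48 h of compound exposure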)
Summary of the method: (§2)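 Spheroids grown 14 days in stem cell media on hydrogel-coated nonadherent plates; 2D lines seeded directly. Compounds added after 4 h attachment, 48 h at 37C, 5% CO2; CellTiter-Glo luminescence normalized to DMSO (no inhibition) and no-cell wells (full inhibition).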

[17] = Identifying Small Molecule Inhibitors of Pancreatic Cancer Stem Cells (SN12C, Spheroid) (AID 1259360; active = well fitted curve in the direction sought with a large enough effect; an effect the other way counts as inactive or inconclusive)
Summary of the method: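 Cytotoxicity read by CellTiter-Glo luminescence after 48 h compound exposure at 37C; percent activity scaled between DMSO-treated cells and cell-free wells. Spheroid formats used cells pre-formed 14 days in stem cell media on hydrogel.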

[18] = Identifying Small Molecule Inhibitors of Pancreatic Cancer Stem Cells (A278, Adherent) (AID 1259361; active = well fitted curve in the direction sought with a large enough effect; an effect the other way counts as inactive or inconclusive; also: nearly all actives have a fitted effect of over 35% in size)
Summary of the method: as §2

CCC1(C)CC(=O)NC1=O (stereo not given)
inactive: outcome [1] | outcome [2] | outcome [3] | outcome [4]

Nc1nc(Cl)nc2c1ncn2[C@@H]1O[C@H](CO)[C@@H](O)[C@@H]1F
inactive: outcome [1] | outcome [2] | outcome [4]

S=c1nc[nH]c2nc[nH]c12
inactive: outcome [1] | outcome [2] | outcome [3] | outcome [4]
active: Potency [5] 605 nM | Potency [6] 605 nM

C[C@]12CCC(=O)C=C1CC[C@H]1[C@@H]3CC[C@](O)(C(=O)CO)[C@@]3(C)C[C@H](O)[C@@]12F
inactive: outcome [1] | outcome [2] | outcome [3] | outcome [4]

C#CCN[C@@H]1CCc2ccccc21
inactive: outcome [1] | outcome [2] | outcome [3] | outcome [4]

CCS(=O)(=O)CCn1c([N+](=O)[O-])cnc1C
inactive: outcome [1] | outcome [2] | outcome [3] | outcome [4]

NC(N)=NC(=O)Cc1c(Cl)cccc1Cl
inactive: outcome [1] | outcome [2] | outcome [3] | outcome [4]

Nc1ccc(S(=O)(=O)c2ccc(N)cc2)cc1
inactive: outcome [1] | outcome [2] | outcome [3] | outcome [4]

CC(C)N(CCC(C(N)=O)(c1ccccc1)c1ccccn1)C(C)C (stereo not given)
inactive: outcome [1] | outcome [2] | outcome [3] | outcome [4] | outcome [7] | outcome [8] | outcome [9] | outcome [10]

NC(=O)N1c2ccccc2C=Cc2ccccc21
inactive: outcome [1] | outcome [2] | outcome [3] | outcome [4]

CCC1=C(C)CN(C(=O)NCCc2ccc(S(=O)(=O)NC(=O)NC3CCC(C)CC3)cc2)C1=O (stereo not given)
inactive: outcome [1] | outcome [2] | outcome [3] | outcome [4]

CC(C)[C@H](N)C(=O)OCCOCn1cnc2c(=O)[nH]c(N)nc21
inactive: outcome [1] | outcome [2] | outcome [3] | outcome [4]

COc1cc(C(=O)NS(=O)(=O)c2ccccc2C)ccc1Cc1cn(C)c2ccc(NC(=O)OC3CCCC3)cc12
inactive: outcome [1] | outcome [2] | outcome [3] | outcome [4]

O=P1(N(CCCl)CCCl)NCCCO1 (stereo not given)
inactive: outcome [1] | outcome [2] | outcome [3] | outcome [4] | Potency [5] | Potency [6] | outcome [7] | outcome [8] | Potency [13] | outcome [14] | outcome [9] | outcome [10] | outcome [16] | outcome [17] | outcome [18]
17%: cell viability, % of control (lower = more cytotoxic) [11]
active: Potency [15] 2.1 nM
104%: viability (% of control) [12]
